Screens deposited in PubChem BioAssay by Buhrlage Lab, Dana-Farber Cancer Institute and Novartis Institutes for BioMedical Research (Cambridge, Mass).
USP10 inh – blocks human USP10 ubiquitin-rhodamine cleavage | Q14694 | inhibition, % at 20 µM | AID 1645856 | purified USP10, Ub-rhodamine fluorescence, 60 min | actives 1.1% (n = 47,000)
USP28 inh – human USP28 deubiquitinase inhibition. actives 3% (n = 47,000). Q96RU2. inhibition, % at 25 µM. purified USP28, Ub-rhodamine cleavage fluorescence, 30 min. AID 1645857
Target sequence (Q96RU2 whole entry, looked up): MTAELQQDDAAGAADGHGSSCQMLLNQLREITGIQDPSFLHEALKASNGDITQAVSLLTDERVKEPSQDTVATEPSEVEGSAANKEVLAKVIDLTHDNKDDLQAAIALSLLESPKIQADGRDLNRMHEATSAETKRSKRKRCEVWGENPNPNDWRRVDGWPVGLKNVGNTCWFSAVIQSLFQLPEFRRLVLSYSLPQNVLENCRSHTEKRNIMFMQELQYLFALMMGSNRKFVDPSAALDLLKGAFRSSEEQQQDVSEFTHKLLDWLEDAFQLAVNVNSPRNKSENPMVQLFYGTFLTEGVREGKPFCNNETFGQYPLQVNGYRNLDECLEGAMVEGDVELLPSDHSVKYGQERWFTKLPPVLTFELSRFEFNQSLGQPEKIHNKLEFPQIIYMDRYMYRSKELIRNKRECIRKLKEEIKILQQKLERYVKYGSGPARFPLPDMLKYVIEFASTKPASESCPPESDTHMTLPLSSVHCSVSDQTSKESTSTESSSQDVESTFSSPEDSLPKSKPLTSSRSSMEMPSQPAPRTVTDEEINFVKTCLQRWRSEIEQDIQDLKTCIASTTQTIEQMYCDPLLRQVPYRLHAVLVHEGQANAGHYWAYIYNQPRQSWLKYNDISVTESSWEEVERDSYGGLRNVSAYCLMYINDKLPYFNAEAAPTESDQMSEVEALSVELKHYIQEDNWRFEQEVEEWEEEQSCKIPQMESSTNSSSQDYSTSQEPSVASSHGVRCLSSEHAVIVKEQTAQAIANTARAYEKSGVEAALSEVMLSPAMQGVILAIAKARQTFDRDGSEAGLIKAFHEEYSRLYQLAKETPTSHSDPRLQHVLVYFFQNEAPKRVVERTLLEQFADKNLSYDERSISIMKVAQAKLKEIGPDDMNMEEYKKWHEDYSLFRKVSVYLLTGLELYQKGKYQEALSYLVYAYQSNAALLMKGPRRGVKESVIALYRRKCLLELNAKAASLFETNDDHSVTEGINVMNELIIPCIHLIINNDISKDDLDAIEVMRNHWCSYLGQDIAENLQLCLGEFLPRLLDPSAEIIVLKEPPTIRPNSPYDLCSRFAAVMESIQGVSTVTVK
USP17 block – human USP17-like deubiquitinase inhibition | A8MUK1 | purified USP17, Ub-rhodamine cleavage fluorescence, 3 h | inhibition, % at 50 µM | actives 6.5% (n = 47,000)
USP8 inh – human USP8 deubiquitinase inhibition | purified USP8, Ub-rhodamine cleavage fluorescence, 30 min | inhibition, % at 20 µM | actives 4.2% (n = 47,000)
USP30 block – inhibitors of human USP30 deubiquitinase; inhibition, % at 25 µM; actives 5.3% (n = 47,000); Q70CQ3; purified USP30, Ub-rhodamine cleavage fluorescence
Large screens that a line does not name were inactive. A selection: hits, their analogues and other compounds. The true share with any hit is near 14%. Rule as the data show it: active = inhibition above about 30%; inactive = the rest.

Cc1cc(-c2nccn2C)nc(C2CCN(C(=O)c3ccccn3)CC2)n1	none
O=C(Nc1cccc(OC(=O)c2ccc(Cl)cc2)c1)c1ccc(Cl)cc1	USP17 block 63
Cc1nn(-c2ccccc2)c2nc(C(F)(F)F)[nH]c(=O)c12	none (no result: USP28 inh, USP30 block)
COCCn1c(C)cc(C(=O)CSc2ccc(Cl)cc2)c1C	USP28 inh 30
O=C(Nc1ccc(Cl)cc1)c1nc(-n2cnnc2)ccc1Cl	USP17 block 36
Cc1ccc(NC(=O)Cn2c(=O)n(-c3ccc(CC(=O)NCc4ccco4)cc3)c(=O)c3sccc32)c(C)c1	USP10 inh 44, USP17 block 69 (no result: USP28 inh, USP30 block)
Cn1c(=O)c(-c2ccc(C(=O)NCc3ccc4c(c3)OCO4)cc2)nc2cccnc21	USP8 inh 40.0
COc1ccc(C(NC(=O)c2nc3n(n2)-c2ccccc2S(=O)(=O)N3)C(C)C)cc1 (configuration not stated)	USP10 inh 30, USP17 block 33
CCCCCCCC(=O)c1c(O)cc(O)cc1CC(=O)O	none
COc1ccc(N2CCN(C(=O)c3ncccn3)CC2)cc1	none
CCOC(=O)c1nnc(Cc2ccc3c(c2)OCO3)o1	none
CC1=C(C(=O)Nc2ccc(C)cc2)C(c2ccncc2)n2c(nc3ccccc32)N1 (configuration not stated)	none
CCOC(=O)c1oc2ccc(S(=O)(=O)Nc3ccc4c(c3)COC4=O)cc2c1C	none
O=S1(=O)CCN(Cc2cccnc2)c2c(Oc3ccccc3)nc(F)c(Cl)c21	none
CC12CCC(=O)N1c1ccccc1C(=O)N2c1ccc(F)cc1 (configuration not stated)	USP30 block 32
CN1CCCC(OC(=O)c2cc(Cl)cc(Cl)c2)C1 (configuration not stated)	USP8 inh 31.7, USP30 block 32.9 (no result: USP17 block)
Cc1ccc(S(=O)(=O)c2cnc3ccc(C)cc3c2Nc2ccc(C)c(C)c2)cc1	none
O=C(COc1ccccc1[N+](=O)[O-])N1CCC(c2nc3ccccc3s2)CC1	none
Cc1ccc(NC(=O)Cn2cc(S(=O)(=O)N3CCCC3)ccc2=O)cc1	USP17 block 52
Cc1nn(-c2ccc(Cl)cc2)c2[nH]c(=O)c(CNc3ccc(C(C)(C)C)cc3)cc12	USP17 block 39
COc1nn(C)cc1C(=O)N1CCC(C(=O)Nc2ccc(Br)cc2F)CC1	USP28 inh 45.5
CC(C)Nc1nc(-c2ccccc2)nnc1-c1ccccc1	USP30 block 31
CC(C)Cc1nc2sc3c(NCCN4CCOCC4)ncnc3c2c2c1CCC2	USP28 inh 82
Oc1ccccc1CNc1nc2ccccc2n1CCN1CCCCC1	none
O=C1CCCC[C@@H]2[C@H](CCN2Cc2ccc3ncccc3c2)N1Cc1ccccc1F	USP8 inh 47
Cc1ccc(N2CCCS2(=O)=O)cc1NC(=O)COc1ccccc1F	USP30 block 34
O=C1CC(NC(=O)CC(c2ccccc2)c2ccccc2)CN1 (configuration not stated)	none
c1ccc2c(-c3nc(C4CC4)no3)nnc(NCCCN3CCOCC3)c2c1	USP30 block 36
Cc1ccc(CSc2nnc(CNC(=O)c3ccc(F)cc3)n2-c2ccccc2)cc1	none
COc1ccc(CCNC(=O)C(=O)NCc2ccc(Cl)cc2)cc1OC	USP17 block 40.9
COc1cccc(NC(=O)Cn2c(=O)cc(-c3ccccc3)c3c(C)nn(-c4ccccc4)c32)c1	none
c1ccc(Cn2c(CNc3cccc4ccccc34)nc3ccccc32)cc1	USP8 inh 57.9
Cc1cccc(Nc2cc(C3CCN(C(=O)c4cncnc4)CC3)ccn2)n1	USP30 block 32
COc1ccccc1-c1cc2c(=O)n(Cc3nc(-c4cccc(Cl)c4)no3)ccn2n1	none
CCN1CCN(CC(=O)NCCc2ccc(OC)c(OC)c2)CC1	none
CCc1nc(CN2CCOC(C)(C(=O)N3CCOCC3)C2)c(C)[nH]1 (configuration not stated)	USP30 block 30
Cc1ccc2c(=O)c(C(=O)Nc3ccc(F)cc3)cn(CC(=O)NC3CCCC3)c2n1	none (no result: USP17 block)
CC(=O)O[C@H]1C[C@@]2(C)[C@@H](CC[C@H]3[C@@]4(C)CC[C@@H](O)[C@@H](C)[C@@H]4[C@@H](O)[C@H](O)[C@@]32C)/C1=C(\CCC=C(C)C)C(=O)O	none
Cc1cccc(NC(=O)NCCc2cn(C)c3ncccc23)c1C	none
Cc1nc2c(c(=O)[nH]1)C(c1ccc(OCc3ccc(F)cc3)cc1)CC(=O)N2 (configuration not stated)	none
O=C(Nc1ccc2c(c1)OCO2)c1ccc(-c2ccc(N3CCOCC3)nn2)cc1	none
Cc1nc(-c2ccccn2)sc1C(=O)Nc1cccc(C(F)(F)F)c1	none
COc1cccc(C(=O)Nc2nc(-c3ccc4c(c3)NC(=O)C(C)O4)c(C)s2)c1 (configuration not stated)	none
Cc1nc2c(c(C)nn2C)c(C)c1CCC(=O)Nc1ccc(F)cc1	none
CC(=O)Nc1ccc(-c2nc(Cn3nc(C)cc3C)c(C)o2)cc1	none
COc1ccccc1CNC(=O)C1c2ccccc2C(=O)N1Cc1ccc(C)cc1 (configuration not stated)	USP17 block 75.2, USP30 block 86.2
O=C(CC(c1cccc(F)c1)n1cccc1)Nc1ccc2c(c1)OCCO2 (configuration not stated)	none
Cc1cc(C)cc(C(=O)OCc2cc(=O)oc3cc(C)ccc23)c1	none
Cc1cc(F)ccc1NC(=O)c1cc2n(n1)CCCC2	none
CN(C)c1ccc(CN2CCOC[C@H]2c2ncc(-c3cccnc3)[nH]2)cc1	USP8 inh 33
O=C(Cc1ccccc1F)N1CCC2(CC1)CC1(CO2)Nc2ccccc2-n2cccc21 (configuration not stated)	USP17 block 53, USP8 inh 94
CS(=O)(=O)N1CCc2nc(-c3ccncc3)nc(N3CCCCC3)c2C1	none
N=c1sccn1CC(=O)Nc1ccc(Oc2ccccc2)cc1	USP28 inh 37.1
O=C(O)c1ccccc1-c1ccccc1C(=O)N1CCOCC1	none
O=C(CSc1ccc(-c2cccc([N+](=O)[O-])c2)nn1)Nc1cccc(F)c1	USP10 inh 46.2, USP28 inh 40.3, USP17 block 78.9, USP8 inh 70.0, USP30 block 45.0
O=C(C1CCCC1)N1CCCC1c1ccnc(Nc2cnccn2)n1 (configuration not stated)	none
O=C(OCC(=O)N1CCc2ccccc2C1)c1cc(S(=O)(=O)N2CCCCC2)ccc1Cl	none
COc1ccc(CNc2nc3nc(CN4CCOCC4)cc(=O)n3[nH]2)cc1	none
CC(=O)c1cccc(NC(=O)c2ccc3noc(-c4ccc(F)cc4)c3c2)c1	USP30 block 41
